Laboratory results taken from the supplement of paper PMC8007513.
Counter-ions that a name gives are not always drawn. ± gives the standard error. Among all 1,300 compounds or so, about 130 (10%) showed an effect of 50% or more. The list comes from a sample in which strong results are over-represented; it also holds similar structures and randomly drawn compounds.

Test system: Trichoderma virens ATCC 9645
Assay: growth yield (OD600) with compound + IPBC relative to untreated control; higher = less growth inhibition
Details: compound concentration: 100 uM, IPBC concentration: 200 ng/ml
Outline: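 Plates were read for OD600 at 40 h and 72 h after Trichoderma virens ATCC 9645 spores (15,000 spores ml^−1 in potato dextrose broth) were grown at 30 °C with library compounds at 100 μM final, with or without a biocide at 200 ng ml^−1. Growth is stated relative to the control with neither agent, as the mean of duplicate screens.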

| SMILES | growth yield (40 h) | growth yield (72 h) |
| --- | --- | --- |
| CC(C)NC[C@H](O)COc1ccc(CC(N)=O)cc1 [(S)-(-)-Atenolol] + CCCCNC(=O)OCC#CI [3-iodo-2-propynyl butylcarbamate (IPBC)] | 82.8 ± 1.8% | 88.2 ± 0.1% |
| CN(C)CCCO[C@@H]1[C@H]2OC(C)(C)O[C@H]2O[C@@H]1[C@H](O)CO [Amiprilose hydrochloride] + CCCCNC(=O)OCC#CI [3-iodo-2-propynyl butylcarbamate (IPBC)] | 89.4 ± 4.9% | 93.3 ± 4.6% |
| CN1[C@@H]2C[C@@H](OC(=O)[C@H](CO)c3ccccc3)C[C@H]1[C@@H]1O[C@@H]12 [Scopolamine hydrochloride] + CCCCNC(=O)OCC#CI [3-iodo-2-propynyl butylcarbamate (IPBC)] | 94.4 ± 7.9% | 94.1 ± 3.5% |
| COc1ccc(C(=O)CC(=O)c2ccc(C(C)(C)C)cc2)cc1 [Avobenzone] + CCCCNC(=O)OCC#CI [3-iodo-2-propynyl butylcarbamate (IPBC)] | 67.83 ± 0.16% | 71.84 ± 0.1% |
| C[C@]12CC[C@H]3[C@@H](CCC4=CC(=O)CC[C@@H]43)[C@@H]1CC[C@@H]2O [Nandrolone] + CCCCNC(=O)OCC#CI [3-iodo-2-propynyl butylcarbamate (IPBC)] | 61.2 ± 3.3% | 83.7 ± 4.8% |
| Clc1ccc(C(OCCN2CCCCC2)c2ccccc2)cc1 (stereo not given) [Cloperastine hydrochloride] + CCCCNC(=O)OCC#CI [3-iodo-2-propynyl butylcarbamate (IPBC)] | 78.6 ± 0.79% | 95.1 ± 2% |
| Fc1ccc(C(OCCN2CCN(CCCc3ccccc3)CC2)c2ccc(F)cc2)cc1 + CCCCNC(=O)OCC#CI [3-iodo-2-propynyl butylcarbamate (IPBC)] | 13.3 ± 4.8% | 65.3 ± 6.4% |
| CC(=O)Oc1ccccc1C(=O)O [Acetylsalicylic acid] + CCCCNC(=O)OCC#CI [3-iodo-2-propynyl butylcarbamate (IPBC)] | 107 ± 4.9% | 104 ± 5.5% |
| CC1=C(C(=O)O)N2C(=O)[C@@H](NC(=O)[C@H](N)c3ccc(O)cc3)[C@H]2SC1 [Cefadroxil] + CCCCNC(=O)OCC#CI [3-iodo-2-propynyl butylcarbamate (IPBC)] | 81.5 ± 1.8% | 88.5 ± 1.5% |
| O=C(Nc1ccc([N+](=O)[O-])cc1Cl)c1cc(Cl)ccc1O [Niclosamide] + CCCCNC(=O)OCC#CI [3-iodo-2-propynyl butylcarbamate (IPBC)] | 83.7 ± 2.4% | 90.4 ± 2.5% |
| CCCNC(C)C(=O)Nc1ccccc1C (stereo not given) [Prilocaine hydrochloride] + CCCCNC(=O)OCC#CI [3-iodo-2-propynyl butylcarbamate (IPBC)] | 86.4% | 95.54 ± 0.52% |
| Nc1cc(-c2ccncc2)c[nH]c1=O [Amrinone] + CCCCNC(=O)OCC#CI [3-iodo-2-propynyl butylcarbamate (IPBC)] | 106% | 41.3% |
| CC[N+](C)(CC)CCOC(=O)C1c2ccccc2Oc2ccccc21 [Methantheline bromide] + CCCCNC(=O)OCC#CI [3-iodo-2-propynyl butylcarbamate (IPBC)] | 82 ± 1.9% | 88.5 ± 2.1% |
| C[C@H]1NC(=O)NC1=O [Methylhydantoin-5-(D)] + CCCCNC(=O)OCC#CI [3-iodo-2-propynyl butylcarbamate (IPBC)] | 97.4 ± 14% | 95.4 ± 8.4% |
| CN1C(=O)CCS(=O)(=O)C1c1ccc(Cl)cc1 (stereo not given) [Chlormezanone] + CCCCNC(=O)OCC#CI [3-iodo-2-propynyl butylcarbamate (IPBC)] | 86.7 ± 3.2% | 92.5 ± 1.7% |
| COc1ccc(C(=O)c2ccccc2O)c(O)c1 [Dioxybenzone] + CCCCNC(=O)OCC#CI [3-iodo-2-propynyl butylcarbamate (IPBC)] | 23.67 ± 0.16% | 48.35 ± 0.1% |
| O=c1[nH]c2ccccc2n1C1CCN(CCCC(c2ccc(F)cc2)c2ccc(F)cc2)CC1 [Pimozide] + CCCCNC(=O)OCC#CI [3-iodo-2-propynyl butylcarbamate (IPBC)] | 111 ± 8.3% | 136 ± 2.7% |
| Nc1ccc(C(=O)O)c(O)c1 [4-aminosalicylic acid] + CCCCNC(=O)OCC#CI [3-iodo-2-propynyl butylcarbamate (IPBC)] | 87.36 ± 0.32% | 94.18 ± 0.42% |
| COc1cccc(OC)c1C(=O)N[C@@H]1C(=O)N2[C@@H]1SC(C)(C)[C@@H]2C(=O)O [Methicillin sodium] + CCCCNC(=O)OCC#CI [3-iodo-2-propynyl butylcarbamate (IPBC)] | 89.3% | 90.7 ± 2% |
| CCc1cc(C(N)=S)ccn1 [Ethionamide] + CCCCNC(=O)OCC#CI [3-iodo-2-propynyl butylcarbamate (IPBC)] | 82 ± 2.5% | 90.61 ± 0.63% |
| CC(C)[C@H](N)C(=O)OCCOCn1cnc2c(=O)nc(N)[nH]c21 [Valacyclovir hydrochloride] + CCCCNC(=O)OCC#CI [3-iodo-2-propynyl butylcarbamate (IPBC)] | 86.7 ± 3.2% | 96.4 ± 2.6% |
| Nc1nc(=S)c2ncn([C@@H]3O[C@H](CO)[C@@H](O)[C@H]3O)c2[nH]1 [Thioguanosine] + CCCCNC(=O)OCC#CI [3-iodo-2-propynyl butylcarbamate (IPBC)] | 46.1 ± 0.64% | 88.3 ± 2.3% |
| COc1ccccc1O [Guaiacol] + CCCCNC(=O)OCC#CI [3-iodo-2-propynyl butylcarbamate (IPBC)] | 94.7 ± 1.6% | 98 ± 1.5% |
| COc1ccc(C(=O)c2ccccc2)c(O)c1 [Oxybenzone] + CCCCNC(=O)OCC#CI [3-iodo-2-propynyl butylcarbamate (IPBC)] | 45.3 ± 4.9% | 71.1 ± 6.1% |
| Nc1ncnc2c1ncn2[C@@H]1O[C@H](CO)[C@@H](O)[C@@H]1O [Vidarabine] + CCCCNC(=O)OCC#CI [3-iodo-2-propynyl butylcarbamate (IPBC)] | 121 ± 11% | 109 ± 7.3% |
| C=CCN1CC[C@]23c4c5ccc(O)c4O[C@H]2C(=O)CC[C@@]3(O)[C@H]1C5 [Naloxone hydrochloride] + CCCCNC(=O)OCC#CI [3-iodo-2-propynyl butylcarbamate (IPBC)] | 98.2 ± 3.5% | 101 ± 3.5% |
| Nc1nc(F)nc2c1ncn2[C@@H]1O[C@H](CO)[C@@H](O)[C@@H]1O [Fludarabine] + CCCCNC(=O)OCC#CI [3-iodo-2-propynyl butylcarbamate (IPBC)] | 85.3 ± 2.4% | 86.6 ± 1.1% |
| COc1cc(NS(=O)(=O)c2ccc(N)cc2)nc(OC)n1 [Sulfadimethoxine] + CCCCNC(=O)OCC#CI [3-iodo-2-propynyl butylcarbamate (IPBC)] | 116.3 ± 0.95% | 114 ± 1.6% |
| Cc1[nH]c(=O)c(C#N)cc1-c1ccncc1 [Milrinone] + CCCCNC(=O)OCC#CI [3-iodo-2-propynyl butylcarbamate (IPBC)] | 89.11 ± 0.48% | 92.9 ± 1.9% |
| Cc1cnc(C(=O)O)c[n+]1[O-] [Acipimox] + CCCCNC(=O)OCC#CI [3-iodo-2-propynyl butylcarbamate (IPBC)] | 85.3 ± 0.48% | 90.72 ± 0.1% |
